Compound activity as filed in PubChem BioAssay.
KB-3-1 cytotox: qHTS assay for MDR1-selective chemotherapeutics: Primary screen using the parental adenocarcinoma cell KB-3-1 | actives 1.4% (n = 400,000) | KB-3-1 viability, CellTiter-Glo ATP luminescence, 72 h | AID 1347075, 2019 | Potency, µM (doses to about 46.1 µM), actives largely listed as cytotoxic; also: nearly all actives have a fitted effect of over 60% in size
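KB-3-1 parental drug-naive adenocarcinoma cells in DMEM/10% FBS, incubated 72 h at 37 C with pin-transferred compounds across a concentration series. Viability by CellTiter-Glo luminescence; concentration-response curves fitted after normalization.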
HT1080 IDH1KD tx: qHTS for induction of synthetic lethality in tumor cells producing 2HG: qHTS for the HT-1080-IDH1KD cell line; actives 2% (n = 360,000); Potency, µM (doses to about 46.1 µM), usual class: cytotoxic; HT-1080 IDH1 knockdown viability, ATP luminescence, 48 h
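% activity derives from luminescence (CellTiter-Glo), normalised to DMSO and no-cell wells. HT-1080-IDH1KD cells, 750/well, had 48 h compound exposure at 37 °C.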
MCF10A rerep: A quantitative high throughput screen for small molecules that induce DNA re-replication in MCF 10a normal breast cells; MCF 10A DNA re-replication, Hoechst nuclear intensity, 48 h; Potency, µM (series often up to 46.1 µM), usual class: activators; actives 2.9% (n = 350,000); also: nearly all actives have a fitted effect of over 50% in size
SW480 rerep: A quantitative high throughput screen for small molecules that induce DNA re-replication in SW480 colon adenocarcinoma cells. SW480 DNA re-replication, Hoechst DNA content imaging, 48 h. Potency, µM (top dose mostly 46.1 µM), actives largely listed as activators. actives 1.8% (n = 340,000); also: nearly all actives have a fitted effect of over 55% in size
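First, 250 cells per well were seeded. Next, compound or vehicle (23 nL) was pinned in, plates sat 48 hr at 37 C. Finally Hoechst was added for 40 min before fluorescence scanning.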
HT1080-NT tox: qHTS for induction of synthetic lethality in tumor cells producing 2HG: qHTS for the HT-1080-NT fibrosarcoma cell line; HT-1080-NT fibrosarcoma viability, CellTiter-Glo ATP luminescence, 48 h; Potency, µM (doses to about 46.1 µM), actives largely listed as cytotoxic; actives 1.6% (n = 360,000); AID 686970, 2013;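 also: NT is the 2HG producing partner of a matched IDH1 knockdown line; nearly all actives have a fitted effect of over 55% in size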
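HT-1080-NT fibrosarcoma cells (2HG-overproducing), 750 cells/well in RPMI with 5% FBS, dosed after 2 h and incubated 48 h at 37C. CellTiter-Glo luminescence normalized to DMSO and no-cell wells; concentration-response curves fitted and classed.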
KB-V1 cytotox: qHTS assay for MDR1-selective chemotherapeutics: Primary screen using the drug-selected MDR subline cells KB-V1; KB-V1 MDR cells viability, CellTiter-Glo, 72 h; Potency, µM (top dose mostly 46.1 µM), most hits filed as cytotoxic; actives 3.4% (n = 400,000); also: nearly all actives have a fitted effect of over 60% in size
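Cytotoxicity via CellTiter-Glo luminescence after 72 h compound exposure at 37 degrees C. Cells: drug-selected KB-V1 line, DMEM phenol-red free plus 10% FBS. Compounds tested at multiple concentrations; normalized data fitted to concentration-effect curves.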
Of the large screens only hits and unclear results are named; the others gave an inactive call; ! = a repeat was not active. Only some compounds are listed: those with a hit (about 8% of all), similar ones and a draw of the others. Calls follow the shape of the dose curve; as a rule, active = well fitted curve in the direction sought with a large enough effect; inconclusive = small, poorly fitted or top-dose-only effect, or another doubt; inactive = no such curve, though single readings can be large; an effect the other way counts as inactive or inconclusive.

O=C(CCCN1CCC(O)(c2ccc(Br)cc2)CC1)c1ccc(F)cc1	KB-V1 cytotox inconclusive (no result: HT1080 IDH1KD tx, HT1080-NT tox)
CC(/C=N/NC(=O)c1cccc(F)c1)=C\c1ccccc1	KB-3-1 cytotox 16µM, HT1080 IDH1KD tx inconclusive, MCF10A rerep inconclusive, SW480 rerep 15µM, HT1080-NT tox inconclusive, KB-V1 cytotox inconclusive
CC(=O)c1cccc(NC(=S)NC(=O)c2ccc(C)cc2Cl)c1	none
COc1cccc(OC)c1OCCCCCCN1CCN(C)CC1	none
CCc1cc2c(=O)n(Cc3ccco3)c(SCC(=O)NCC3CCCO3)nc2s1 (stereo not given)	KB-3-1 cytotox inconclusive, KB-V1 cytotox 2.6µM
C=CCn1c(=NC(=O)C2COc3ccccc3O2)sc2cccc(OC)c21 (stereo not given)	KB-3-1 cytotox inconclusive, KB-V1 cytotox inconclusive
COc1cccc(CNC(=O)CSC2=Nc3ccccc3C3=NC(C(C)C)C(=O)N23)c1 (stereo not given)	none (no result: HT1080 IDH1KD tx, MCF10A rerep, SW480 rerep, HT1080-NT tox)
CCSc1nsc(NC(=O)Nc2ccccc2F)n1	KB-3-1 cytotox inconclusive, MCF10A rerep inconclusive, HT1080-NT tox inconclusive, KB-V1 cytotox 16µM
Cc1ccc(-n2ncc3c2CCCC3NC(=O)CCc2cnccn2)cc1C (stereo not given)	none
COc1ccc(N2CCN(C(=O)CSc3nnc(-c4cc5ccccc5cc4O)n3C)CC2)cc1	KB-3-1 cytotox 18µM, HT1080 IDH1KD tx inconclusive, HT1080-NT tox inconclusive, KB-V1 cytotox 2.3µM
COCCCCOc1cc2nc(N3CCCN(C)CC3)nc(NC3CCN(C)CC3)c2cc1OC	none (no result: KB-3-1 cytotox, MCF10A rerep, SW480 rerep, KB-V1 cytotox)
COc1ccccc1NC(=O)c1nc(S(=O)(=O)Cc2ccccc2)ncc1Cl	KB-3-1 cytotox 7.31µM, HT1080 IDH1KD tx 3.66µM, MCF10A rerep inconclusive, SW480 rerep inconclusive, HT1080-NT tox 11.6µM, KB-V1 cytotox inconclusive
Cc1ccc(/C=N/NC(=O)c2csc3c2CCCC3)cc1	KB-3-1 cytotox 2.1µM, HT1080 IDH1KD tx inconclusive, MCF10A rerep 1.3µM, SW480 rerep inconclusive, HT1080-NT tox inconclusive, KB-V1 cytotox inconclusive
Cc1ccccc1NC(=O)c1cccc(N2C(=O)C3C4CCC(C4)C3C2=O)c1 (stereo not given)	HT1080-NT tox inconclusive, KB-V1 cytotox 23.1µM
COc1ccc(C2CC(=O)c3c([nH]c(C(=O)OC(C)C)c3C)C2)cc1OC (stereo not given)	KB-V1 cytotox 2.59µM
O=C(O)C(Cc1cc(I)c(O)c(I)c1)c1ccccc1 (stereo not given)	MCF10A rerep inconclusive (no result: KB-3-1 cytotox, HT1080 IDH1KD tx, HT1080-NT tox, KB-V1 cytotox)
CC1CCCC(C)N1C(=O)CSCc1ccc(Cl)cc1 (stereo not given)	KB-3-1 cytotox inconclusive, KB-V1 cytotox 18.4µM
CC1(c2nnc(-c3ccccc3)o2)CC(c2ccc([N+](=O)[O-])cc2)=NO1 (stereo not given)	KB-3-1 cytotox 10µM, KB-V1 cytotox 21µM
CCn1c(CSc2nc(C)cc(C)n2)nnc1SCC(=O)N1CCCc2ccccc21	KB-V1 cytotox 21µM
COc1ccc(C(=O)Nc2nccs2)cc1[N+](=O)[O-]	none
COc1ccc(C(=O)OCC(=O)N(C)C2CCS(=O)(=O)C2)cc1Br (stereo not given)	none
CCOc1ccc(-c2cc(C(=O)N3CCN(c4ccccn4)CC3)c3ccccc3n2)cc1	KB-3-1 cytotox 4.1µM!, HT1080 IDH1KD tx inconclusive, MCF10A rerep inconclusive, SW480 rerep inconclusive, HT1080-NT tox inconclusive, KB-V1 cytotox inconclusive
Cn1c(SCC(=O)NCC2CCCO2)ncc(C(=O)Nc2ccc(F)cc2)c1=O (stereo not given)	KB-3-1 cytotox inconclusive
Nc1ccccc1C#CC(=O)c1ccccc1	KB-3-1 cytotox inconclusive, HT1080 IDH1KD tx inconclusive, MCF10A rerep 8.2µM, SW480 rerep inconclusive, HT1080-NT tox inconclusive
Oc1c(C(c2cccc(Cl)c2)N2CCOCC2)sc2nc(-c3ccco3)nn12 (stereo not given)	none (no result: HT1080 IDH1KD tx, MCF10A rerep, SW480 rerep, HT1080-NT tox)
O=C(CCCN1CCC(O)(c2ccc(Cl)cc2)CC1)c1ccc(F)cc1	MCF10A rerep 20.6µM!, KB-V1 cytotox inconclusive
CCN1CCCC1CN(Cc1cc2ccc(C)cc2[nH]c1=O)C(=S)Nc1cccc(OC)c1 (stereo not given)	HT1080 IDH1KD tx 18µM, SW480 rerep inconclusive, HT1080-NT tox inconclusive
CCC(C)(C)NC(=O)C(c1ccccc1)N(Cc1cccnc1)C(=O)c1csnn1 (stereo not given)	MCF10A rerep inconclusive, KB-V1 cytotox 13µM
Cc1cc(N2CCN(c3ccc(F)cc3)CC2)n2nc(-c3ccc(Cl)cc3)nc2n1	KB-V1 cytotox inconclusive (no result: HT1080 IDH1KD tx, MCF10A rerep, SW480 rerep, HT1080-NT tox)
COc1cccc2c1C(=N)c1c(O)c3c(c(O)c1C2=O)CC(O)(C(C)=O)CC3OC1CC(N)C(O)C(C)O1 (stereo not given)	KB-3-1 cytotox inconclusive, HT1080 IDH1KD tx 21µM, SW480 rerep inconclusive, HT1080-NT tox 21µM, KB-V1 cytotox inconclusive
COc1ccc(-c2csc(NC(CO)c3nc4ccccc4n3CCCO)n2)cc1 (stereo not given)	none
C/C=C(\C)C(=O)OC(C)(C)[C@H]1Cc2cc3ccc(=O)oc3cc2O1	MCF10A rerep inconclusive, KB-V1 cytotox inconclusive
COc1ccccc1N1CCN(c2ncnc3onc(C)c23)CC1	KB-V1 cytotox inconclusive (no result: HT1080 IDH1KD tx, MCF10A rerep, SW480 rerep, HT1080-NT tox)
CCN(CC)CCC(=O)N1c2ccccc2Sc2ccc(Cl)cc21	HT1080 IDH1KD tx 20.6µM, MCF10A rerep 29.9µM, SW480 rerep 14.1µM, HT1080-NT tox inconclusive, KB-V1 cytotox inconclusive
Cc1ccc(C)c(NC(=O)c2oc(=O)c3ccccc3c2-c2ccccc2)c1	KB-V1 cytotox 18µM!
CCSC1(SCC)N=C(N)C2(C#N)C(c3ccc(OC)c(OC)c3OC)C12C#N (stereo not given)	KB-3-1 cytotox inconclusive, HT1080 IDH1KD tx inconclusive, MCF10A rerep 9.2µM, SW480 rerep inconclusive, HT1080-NT tox inconclusive, KB-V1 cytotox inconclusive
O=C(c1cccc(N2C(=O)C3CC=CCC3C2=O)c1)N1CCN(c2ccccc2)CC1 (stereo not given)	KB-V1 cytotox 23µM
O=C(/C=C/c1ccccc1)NC(NC(=S)Nc1cccc(Cl)c1)C(Cl)(Cl)Cl (stereo not given)	KB-3-1 cytotox inconclusive, HT1080 IDH1KD tx inconclusive, MCF10A rerep 7.3µM, SW480 rerep inconclusive, HT1080-NT tox inconclusive, KB-V1 cytotox inconclusive
O=C(N/N=C/C1CC=CCC1)c1ccc(O)cc1O (stereo not given)	none
O=C(/C(=C/O)N=Nc1ccccc1)c1ccncc1	MCF10A rerep inconclusive, HT1080-NT tox inconclusive
O=[N+]([O-])c1ccc(S(=O)(=O)N2CCN(Cc3c[nH]c4ccccc34)CC2)cc1	KB-V1 cytotox 20.6µM
Cc1ccc([N+](=O)[O-])c(OCCN2C(=O)NC(C)(C)C2=O)c1	none
